# Bioassay records: PubChem BioAssay, several laboratories
# Only some compounds are listed: those with a hit (about 3.3% of all), similar ones and a draw of the others.
# PERK inh: inhibitors of human PERK kinase; Q9NZJ5; CHO PERK-DD fusion, SEAP luminescence translation reporter; inhibition, % at 5.6 µM; 220,000 tested, 0.17% active; AID 1416;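 active means inhibition above the mean inhibition of all tested compounds plus 3 SD, set separately per screening campaign, cut at about 2.9% in these data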;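 further: PERK kinase domain activated by AP20187 dimerizer at 100 nM; 0% = DMSO with dimerizer and 100% = rapamycin at 8.4 µM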
# Arbovirus inh: blocks arbovirus infection | arbovirus infection cell-based antiviral screen | inhibition, % at 10 µM | 200,000 tested, 0.37% active | AID 1251; in the data active means inhibition above about 30%
# WT yeast gro inh: growth inhibition of WT yeast, mitochondrial fusion screen | mitochondrial fusion phenotypic screen, WT strain | inhibition, % at 10 µM | 190,000 tested, 2.1% active | AID 1362; in the data active means inhibition above about 58%; tested in S. cerevisiae
# ROMK primary: modulates human ROMK potassium channel activity; Tet-inducible ROMK, thallium flux fluorescence; actives lie on both sides; B-score at 10 µM; 130,000 tested, 2% active;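 active means signal ratio slope over the read window, or its plate-corrected B-score, at least 3 SD from the plate mean, either direction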;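 further: B-score of the F/F0 ratio slope over 7 to 12 s after thallium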
# Target sequence (P48048 whole entry, looked up): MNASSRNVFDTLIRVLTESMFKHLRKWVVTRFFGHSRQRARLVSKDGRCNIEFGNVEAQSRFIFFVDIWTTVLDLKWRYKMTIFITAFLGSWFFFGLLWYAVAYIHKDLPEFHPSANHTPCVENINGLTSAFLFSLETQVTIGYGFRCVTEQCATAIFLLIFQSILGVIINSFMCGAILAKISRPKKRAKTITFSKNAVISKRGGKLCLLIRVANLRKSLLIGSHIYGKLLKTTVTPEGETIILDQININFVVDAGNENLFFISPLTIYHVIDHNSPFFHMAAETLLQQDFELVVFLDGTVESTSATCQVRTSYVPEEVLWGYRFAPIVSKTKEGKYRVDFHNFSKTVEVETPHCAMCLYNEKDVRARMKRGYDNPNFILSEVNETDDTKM
# ROMK retest: human ROMK channel modulation, retest confirmation | AID 1917 | ROMK thallium flux, fluorescence ratio; active compounds read low | shares compounds with ROMK primary | 3,000 tested, 54% active | normalized thallium flux (F/F0 slope) at 10 µM;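 active means Flux at 10 µM at least 3 SD below or above vehicle control mean in one or both replicates; inconclusive means no clear call, values can overlap the other calls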
# Starred values were filed as active, the others as inactive; ? = inconclusive; nt = no result given.
SMILES,PERK inh,Arbovirus inh,WT yeast gro inh,ROMK primary,ROMK retest
CCOc1ccccc1N1CCN(C(=O)Nc2cccc(Cl)c2)CC1,-1,3,-20,-3.1*,0.073
COc1ccccc1-c1cc(C(=O)N/N=C/c2sccc2C)c2ccccc2n1,0,-13,6,-0.22,nt
CN1CCC(N(C)C(=O)/C(C#N)=C/c2ccc(OC(F)F)cc2)CC1,1,nt,nt,nt,0.046*
CCOc1ccccc1N(C(=O)Nc1cccc(Cl)c1)C1=NC(C)CS1 (stereo not drawn),0,3,19,-0.027,nt
COc1ccc(-c2cc3ccccc3n2CC(O)Cn2nc(C)cc2C)cc1 (stereo not drawn),-2,28,11,nt,nt
CCOC(=O)N1CCN(C(=O)c2noc(C(C)C)c2[N+](=O)[O-])CC1,0,6,-2,1.9,0.079
CCOc1cccc2sc(N(CCN(C)C)C(=O)c3ccc(Br)s3)nc12,0,3,1,-0.19,nt
O=C(Nc1cccc(Cl)c1)N1CCN(C/C=C/c2ccccc2)CC1,-1,-2,7,-3.6*,?
Cc1cc(C)c(C)c(S(=O)(=O)NC2CCN(Cc3ccccc3)CC2)c1C,1,-15,15,-4*,0.063*
COc1ccc2c(c1)[nH]c1c(N3CCSCC3)ncnc12,-1,nt,nt,nt,?
COc1ccc(N=Cc2[nH]c3ccccc3c2O)cc1,1,-5,-4,-1.6,nt
CCC(C)(C)C1CCc2c(sc(NC(=O)c3ccccc3C(=O)O)c2C#N)C1 (stereo not drawn),2,nt,nt,nt,0.11*
CS(=O)(=O)N(CC(=O)NC1CCCCCC1)Cc1ccc(Cl)cc1,0,10,-18,0.057,nt
CC(C)(C)NC(=O)/C(=C/c1ccco1)c1ccccc1,1,5,0,nt,nt
CCn1cc(C(=O)OCC(=O)c2ccccc2)c(=O)c2ccc(C)nc21,0,1,-7,-0.016,nt
NC(=O)CSc1nnc(Cc2ccc3c(c2)OCO3)o1,0,1,-8,-0.0081,nt
CCOCCCNC(=O)C(c1ccc(OC)cc1)N(Cc1cccs1)C(=O)CNC(C)=O (stereo not drawn),1,3,-8,0.51,nt
CC(OC(=O)c1ccncc1)C(=O)Nc1cc(S(=O)(=O)N2CCCCC2)ccc1Cl (stereo not drawn),1,-1,6,-4.8*,0.068*
COc1ccc(Oc2ccc(S(=O)(=O)N3CCCCC3)cc2S(=O)(=O)N2CCCCC2)cc1,0,36*,-16,-5.7*,0.047*
c1ccc(CC2=NCCN2)cc1,-1,9,-2,3.1*,0.079
CC(=O)N1CCN(c2ccccc2NC(=O)COc2cc(C)ccc2C(C)C)CC1,-1,-18,10,nt,0.078
COC(=O)c1ccccc1-c1ccc(C(c2c(C)[nH][nH]c2=O)c2c(C)[nH][nH]c2=O)o1,0,-11,-1,-3.8*,?
O=C(NC(Cc1ccccc1)c1ccc2c(c1)OCCCO2)c1ccc(F)cc1 (stereo not drawn),-2,-5,-30,-0.82,nt
Cc1nnc(-c2ccc(Cl)cc2)[nH]c1=O,2,7,3,-0.27,nt
COc1cc(N2C(=O)CSC23C(=O)Nc2ccccc23)cc(OC)c1OC (stereo not drawn),0,0,-12,0.016,nt
SMILES,PERK inh,Arbovirus inh,WT yeast gro inh,ROMK primary,ROMK retest
Cc1cc(-c2csc(NC(=O)c3cc4ccccc4o3)n2)c(C)n1C,0,-3,8,nt,?
CCC(=O)N(CCc1ccc(S(N)(=O)=O)cc1)C1CC(=O)N(c2ccc(OC)cc2)C1=O (stereo not drawn),1,4,-8,0.67,nt
CCC(NC(=O)NCc1ccc2c(c1)OCO2)(C(F)(F)F)C(F)(F)F,0,-7,-14,1.5*,0.086
COc1c(Br)cc([N+](=O)[O-])c(OC)c1C(=O)NC(=O)Nc1nc(C)cc(C)n1,0,nt,nt,nt,nt
CC(/C=N/Nc1nc(C)cc(=O)[nH]1)=C\c1ccccc1,1,24,11,0.013,nt
Cc1c(CCOC(=O)CC23CC4CC(CC(C4)C2)C3)sc[n+]1CC(=O)c1ccccc1,0,-30,3,-6.1*,0.047*
O=C(CCC1CCCCC1)NNC(=O)NC12CC3CC(CC(C3)C1)C2,1,8,-5,-3.1*,0.071
COc1ccc(-c2cnnc(N/N=C/c3ccc(OC)c(OC)c3)n2)cc1,0,-13,23,-0.38,nt
COc1ccc(-c2cc3ccccc3n2CC(O)CN2CCC(C)CC2)cc1 (stereo not drawn),-1,21,3,-2*,0.057*
CCN=C(Nc1ccc2c(c1)OCO2)SC1CC(=O)N(c2ccc(OC)cc2)C1=O (stereo not drawn),0,-7,-7,nt,nt
CCCCCCCCNC(=S)NCCN1CCCCC1,-1,1,42,-2.6*,0.048*
COc1ccc(C2CC(=O)C=C(NCCC(C)C)C2)cc1 (stereo not drawn),0,6,3,nt,nt
C1CCN(c2nc(N3CCCCC3)nc(N3CCNCC3)n2)CC1,-2,-47,-6,-3*,0.067*
